Assay results published in PubChem BioAssay (NCI).
Compounds without any hit were thinned out: in the full panel of roughly 79,000, 15% have a hit. Unmarked numbers belong to inactive results. Active and inactive are the calls of the source. No stated cut-off is given here; in the data, active means growth inhibition above about 70%; inactive means the rest.

How the values were obtained:
[1] = NCI Yeast Anticancer Drug Screen. Data for the rad50 strain (AID 155);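 further: 0% = growth of vehicle-only cultures of the same strain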; settings: S. cerevisiae rad50 strain growth inhibition, stronger effect = higher value
Method in brief: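 Genetically altered yeast (DNA repair pathway); compound treatment; growth inhibition vs vehicle ctrl.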

[2] = NCI Yeast Anticancer Drug Screen. Data for the mec2-1 strain (AID 157); settings: S. cerevisiae mec2-1 strain, stronger effect = higher value
Method in brief: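 Each compound was tested on mec2-1 yeast, a strain altered in DNA damage repair or cell cycle control. Growth inhibition is reported relative to vehicle.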

[3] = NCI Yeast Anticancer Drug Screen. Data for the sgs1 mgt1 strain (AID 161);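 further: 0% = growth of cultures given vehicle only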; settings: S. cerevisiae sgs1 mgt1 strain, stronger effect = higher value
Method in brief: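 Genetically altered yeast, compound exposure, growth inhibition relative to vehicle.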

[4] = NCI Yeast Anticancer Drug Screen. Data for the cln2 rad14 strain (AID 165);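 further: 0% = growth equal to vehicle treated cultures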; settings: S. cerevisiae cln2 rad14 strain, stronger effect = higher value
Method in brief: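 Test compounds were added to cln2 rad14 yeast cultures; inhibition of growth was then determined by comparison with vehicle treatment.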

[5] = NCI Yeast Anticancer Drug Screen. Data for the bub3 strain (AID 167); settings: S. cerevisiae bub3 mutant strain, stronger effect = higher value
Method in brief: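 Yeast carrying a defined mutation is treated with each compound, and growth is compared with that of vehicle-exposed cells to give inhibition.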

[6] = NCI Yeast Anticancer Drug Screen. Data for the mlh1 rad18 strain (AID 175); settings: S. cerevisiae mlh1 rad18 strain growth inhibition, stronger effect = higher value
Method in brief: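 Inhibition values reflect reduced growth of mutant yeast versus vehicle-treated controls following compound exposure; the mutations affect DNA damage repair.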

[7] = at 5.0 µM (retest, dose inferred, filed as 0.5)
[8] = at 50.0 µM (retest, dose inferred, filed as 5.0)

| Compound | growth inhibition [1, 7] | growth inhibition [1, 8] | growth inhibition ([1]; at 50.0 µM) | growth inhibition [2, 7] | growth inhibition [2, 8] | growth inhibition ([2]; at 50.0 µM) | growth inhibition [3, 7] | growth inhibition [3, 8] | growth inhibition ([3]; at 50.0 µM) | growth inhibition [4, 7] | growth inhibition [4, 8] | growth inhibition ([4]; at 50.0 µM) | growth inhibition [5, 7] | growth inhibition [5, 8] | growth inhibition ([5]; at 50.0 µM) | growth inhibition [6, 7] | growth inhibition [6, 8] | growth inhibition ([6]; at 50.0 µM) |
| --- | --- | --- | --- | --- | --- | --- | --- | --- | --- | --- | --- | --- | --- | --- | --- | --- | --- | --- |
| N=C(N)SC1c2ccccc2-c2cc([N+](=O)[O-])ccc21 (configuration not stated) | 29% | 98% (active) | 97.7% (active) | 13% | 98% (active) | 98.1% (active) | 22% | 98% (active) | 98.6% (active) | 14% | 98% (active) | 97.8% (active) | 11% | 99% (active) | 98% (active) | 17% | 99% (active) | 98.5% (active) |
| CCOC(=O)NC(c1ccc(C(NC(=O)OCC)P(=O)(O)NC23CC4CC(CC(C4)C2)C3)cc1)P(=O)(O)NC12CC3CC(CC(C3)C1)C2 (configuration not stated) | -8% | -6% | 60.4% | 5% | -10% | 84.2% (active) | -8% | -24% | 81% (active) | -30% | -2% | 71.8% (active) | 13% | -7% | 91% (active) | -31% | -21% | 76.4% (active) |
| NCCCSc1ccc(Br)cc1 | -10% | 13% | 9.6% | -4% | -5% | 34.3% | -4% | 47% | 20.1% | 0% | 17% | 35.1% | -22% | -21% | 8.3% | -4% | 13% | 8.5% |
| CC1=NN(c2nc(N)nc(C(C)Sc3cc(Cl)c(C)cc3S(N)(=O)=O)n2)C(C)(C)C1 (configuration not stated) | 4% | 18% | -51% | -1% | -24% | -25.8% | 8% | 1% | -10.6% | 29% | -6% | 40.9% | 41% | 26% | -17.1% | -6% | 0% | 2.9% |
